From the supplement of paper PMC6555819

Assays:
Test in all cases: PBM binding z-score (relative to random genomic background probes); higher = stronger binding; sequences stand for … in GC…GCGATTGACAGCGTAGAATGAAGG
[1] = system: FXR:RXRa (NR concentration 270 nM, RXRa partner concentration 90 nM)
How it was run: (§1)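 Regression normalization was applied to scanned fluorescence from custom Agilent 4×180K protein-binding microarrays. Before scanning, arrays were incubated 1 h with ligand-free nuclear receptor dimers, and binding was detected with antibodies against each partner (one per run). Binding z-scores use the random background probes as reference.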

[2] = system: LXRa:RXRa (NR concentration 270 nM, RXRa partner concentration 90 nM)
How it was run: as §1

[3] = system: LXRa homodimer (NR concentration 270 nM)
How it was run: as §1

[4] = system: LXRb:RXRa (NR concentration 270 nM, RXRa partner concentration 90 nM)
How it was run: as §1

[5] = system: LXRb homodimer (NR concentration 270 nM)
How it was run: as §1

[6] = system: PPARa:RXRa (NR concentration 270 nM, RXRa partner concentration 90 nM)
How it was run: as §1

[7] = system: PPARg:RXRa (NR concentration 180 nM, RXRa partner concentration 90 nM)
How it was run: as §1

[8] = system: PPARg:RXRa 270nM:90nM, anti-RXR (NR concentration 270 nM, RXRa partner concentration 90 nM)
How it was run: as §1

[9] = system: PPARg:RXRa 30nM:10nM, anti-RXR (NR concentration 30 nM, RXRa partner concentration 10 nM)
How it was run: as §1

[10] = system: PPARg:RXRa 90nM:30nM, anti-RXR (NR concentration 90 nM, RXRa partner concentration 30 nM)
How it was run: as §1

[11] = system: PPARg:RXRa DBDmut IVT, anti-RXR (DBD mutation: RXRa K156A/R161A, NR concentration 270 nM, RXRa partner concentration 90 nM)
How it was run: as §1

[12] = system: PPARg:RXRa IVT, anti-PPARg (NR concentration 270 nM, RXRa partner concentration 90 nM)
How it was run: as §1

[13] = system: PPARg DBDmut:RXRa IVT, anti-PPARg (DBD mutation: PPARg1 K132A/R137A, NR concentration 270 nM, RXRa partner concentration 90 nM)
How it was run: as §1

[14] = system: PPARg DBDmut IVT, anti-PPARg (DBD mutation: PPARg1 K132A/R137A, NR concentration 270 nM)
How it was run: as §1

[15] = system: PPARg homodimer (NR concentration 180 nM)
How it was run: as §1

[16] = system: PXR:RXRa (NR concentration 270 nM, RXRa partner concentration 90 nM)
How it was run: as §1

[17] = system: PXR homodimer (NR concentration 270 nM)
How it was run: as §1

[18] = system: RARa:RXR (NR concentration 270 nM, RXRa partner concentration 90 nM)
How it was run: as §1

[19] = system: RARa homodimer (NR concentration 270 nM)
How it was run: as §1

[20] = system: RARb:RXRa (NR concentration 270 nM, RXRa partner concentration 90 nM)
How it was run: as §1

| Sequence | PBM binding z-score [1] | PBM binding z-score [2] | PBM binding z-score [3] | PBM binding z-score [4] | PBM binding z-score [5] | PBM binding z-score [6] | PBM binding z-score [7] | PBM binding z-score [8] | PBM binding z-score [9] | PBM binding z-score [10] | PBM binding z-score [11] | PBM binding z-score [12] | PBM binding z-score [13] | PBM binding z-score [14] | PBM binding z-score [15] | PBM binding z-score [16] | PBM binding z-score [17] | PBM binding z-score [18] | PBM binding z-score [19] | PBM binding z-score [20] |
| --- | --- | --- | --- | --- | --- | --- | --- | --- | --- | --- | --- | --- | --- | --- | --- | --- | --- | --- | --- | --- |
| GGAACGAGGGCAAGCTGATAGCAGAGTTTGATGG | 0.351 | 0.065 | -0.473 | 0.0396 | -1.04 | 1.37 | 0.979 | 0.733 | -0.285 | 0.3 | 3.83 | 2.53 | -0.705 | -0.924 | -0.391 | 0.149 | 0.429 | -0.0859 | -0.744 | 2.46 |
| CAAACTACGTCAAGAGGTCAAAGTCCGCTTCCCG | 5.07 | 5.77 | 5.87 | 4.77 | 2.06 | 5.09 | 3.07 | 4.83 | 2.39 | 4.26 | 1.03 | 2.44 | 1.05 | 0.608 | 3.36 | 5.8 | 3.22 | 6.09 | 1.56 | 4.01 |
| CCTCGTTGGTCAGGAGGTCACACACCGGATATGA | 3.4 | 3.49 | 1.96 | 3.4 | 0.47 | 4.22 | 2.29 | 2.99 | 0.71 | 2.06 | 0.408 | 2.72 | 0.14 | 0.13 | 3.05 | 4.26 | 0.821 | 4.73 | 1.57 | 3.75 |
| CGTCCAAGGTCAGCAGCTCAGTGAAAGCGACGTG | 5.06 | 3.06 | -0.124 | 2.14 | -0.454 | 4 | 1.68 | 2.61 | 0.139 | 1.47 | 2.5 | 2.27 | -0.354 | -0.261 | 1.96 | 2.16 | -0.1 | 2.83 | 0.297 | 4.83 |
| ACAGACAGGTAATGAAGGTAACTCAGGCTATCAT | 0.224 | 0.251 | 0.0515 | 0.0112 | 0.161 | 0.173 | 0.58 | -0.0336 | -0.0735 | -0.327 | -0.129 | 0.574 | 0.213 | 0.735 | 0.348 | 0.147 | 0.218 | 0.263 | 0.161 | 0.169 |
| GCGACTGGGGCATCAGCAGGTAACCATAACTTAA | -0.303 | -0.254 | -0.127 | 0.0489 | -0.791 | 0.658 | 0.905 | 0.685 | -0.0973 | 0.285 | 3.85 | 3.1 | -0.465 | -0.924 | 0.206 | -0.194 | -0.176 | 0.582 | -0.479 | 0.352 |
| CCAGACAGGTGATAAGGTAACTCAGCCTCGATTA | 0.336 | 0.0665 | -0.0911 | 0.157 | -0.187 | 0.51 | 0.555 | 0.114 | 0.063 | 0.191 | 0.812 | 0.261 | 0.0987 | -0.29 | 1.14 | -0.0216 | 0.227 | 0.472 | 0.984 | 0.359 |
| TCGAGTAGGTTAGCAATGGGGCATTCAGCTTTCT | -0.119 | 0.188 | -0.715 | 0.235 | -0.623 | 0.539 | -0.248 | 0.643 | 1.08 | 1.09 | 2.43 | 1.46 | -0.902 | -1.37 | -0.285 | -0.264 | -0.747 | -0.123 | -0.474 | 0.542 |
| CGTACAAGGTCAAGGTCAGTGAAAGAGACTCGAA | 7.99 | 5.91 | 1.33 | 5.06 | 1.34 | 6.47 | 7.35 | 6.73 | 3.62 | 5.87 | 4.64 | 5.48 | 1.83 | 0.837 | 4.4 | 5.27 | 1.65 | 5.96 | 2.4 | 5.65 |
| AGAATGAGGTTAAGATCAGGGCAACAGAATACAT | 2.64 | 2.98 | 0.329 | 2.17 | 0.282 | 3.7 | 2.57 | 2.84 | 1.29 | 2.24 | 2.97 | 3.28 | 1.36 | 0.923 | 1.05 | 2.34 | 0.694 | 2.78 | 0.44 | 2.45 |
| CTACCAAGGTGTACAAGGTCGTTGATTACTATTC | 0.534 | 0.766 | 0.255 | 1.26 | -0.288 | 1.31 | 0.268 | 0.583 | -0.154 | 0.498 | 0.458 | 0.771 | 0.278 | 0.0269 | 0.61 | 1.61 | 1.18 | 1.47 | 0.124 | 0.901 |
| CCTGCTAGGTCAATGGTCAGTTAAAGCAGCTCGC | 3.02 | 2.09 | 0.0181 | 1.53 | -0.0412 | 3.22 | 4.36 | 4.88 | 2.78 | 4.69 | 4.28 | 3.9 | -0.811 | -0.609 | 1.46 | 0.845 | -0.135 | 1.69 | -0.34 | 3.95 |
| TCTAGTTGGTCAAAGGTGACACACTCGAAATGCG | 1.46 | 1.67 | 0.489 | 2.08 | 0.376 | 4.71 | 8.48 | 8.54 | 8.19 | 8.69 | 3.81 | 4.76 | 1.03 | 1.64 | 2.13 | 2.14 | 0.548 | 2.88 | 1.33 | 2.38 |
| CTCGGAAGGTCGTGCTCAGGTGAGTATACCAAAC | 1.88 | 1.55 | -0.00824 | 1.29 | -0.534 | 2.79 | 0.376 | 1.25 | 0.069 | 0.755 | 0.012 | 0.881 | -0.0386 | -0.266 | 0.944 | 1.55 | -0.228 | 2.36 | -0.507 | 2.5 |
